This is a sample that favours compounds with a hit; in the whole collection about 0.47% have one here.
Mito fusion yeast = inhibitors of mitochondrial division or activators of mitochondrial fusion; S. cerevisiae fusion-defective mutant growth rescue, CellTiterGlo 48 h; Potency, µM (titrated, usually from 46.1 µM), for the others: top-dose growth rescue (activation), actives largely listed as activators; 320,000 compounds, 0.23% hits; AID 485298; also: % of control where 0% means no effect; nearly all actives have a fitted effect of over 45% in size
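Compounds are tested for their ability to restore growth of mitochondrial fusion-defective yeast strains at non-permissive 37C in YPEG medium over 48 hours. Viability is quantified by luciferase luminescence.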
A-T KAP1 phos = candidate therapy for ataxia-telangiectasia; 320,000 compounds, 0.19% hits; AID 485349; Potency, µM (titrated, usually from 57.5 µM), for inactives: at the highest dose activation, hits mostly activators; F2112 A-T fibroblasts, KAP-1 phosphorylation AlphaLISA; neocarzinostatin DNA damage 30 min before lysis; also: % of control where 0% means no effect; nearly all actives have a fitted effect of over 45% in size
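hTERT-immortalized A-T patient fibroblasts (F2112), 500 cells/well in OPTI-MEM, 1% FBS, got compounds for 60 min, then NCS for 30 min at 37C. Lysates were then assayed for phospho-KAP-1 by AlphaLISA (anti-pKAP1 donor, anti-KAP1 acceptor beads), 6 hr at 25C.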
Eya2 phos inh = inhibitors of human Eya2 phosphatase activity; O00167; recombinant Eya2, OMFP fluorescence dephosphorylation (OMFP is methylfluorescein phosphate); Potency, µM (highest dose often 76.9 µM), without a hit: at the top dose activity, negative = inhibition, most hits filed as inhibitors; 330,000 compounds, 0.006% hits; also: % is scaled to controls: 0 for no effect and ±100 for the full control effect
Target sequence (O00167 whole entry, looked up): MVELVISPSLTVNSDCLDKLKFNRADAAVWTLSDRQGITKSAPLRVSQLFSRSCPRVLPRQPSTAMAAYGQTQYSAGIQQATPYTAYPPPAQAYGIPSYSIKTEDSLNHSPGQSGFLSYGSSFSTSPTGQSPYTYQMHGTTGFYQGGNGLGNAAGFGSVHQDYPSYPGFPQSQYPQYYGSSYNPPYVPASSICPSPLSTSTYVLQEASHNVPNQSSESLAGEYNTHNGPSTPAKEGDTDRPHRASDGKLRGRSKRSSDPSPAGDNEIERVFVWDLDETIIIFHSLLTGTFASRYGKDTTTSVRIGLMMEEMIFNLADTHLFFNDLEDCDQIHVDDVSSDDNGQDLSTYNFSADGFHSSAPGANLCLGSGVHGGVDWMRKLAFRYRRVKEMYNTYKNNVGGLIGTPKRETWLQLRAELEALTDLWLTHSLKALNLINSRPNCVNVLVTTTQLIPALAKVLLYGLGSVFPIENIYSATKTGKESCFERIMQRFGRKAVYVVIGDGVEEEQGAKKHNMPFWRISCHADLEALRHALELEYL
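Eya2 protein (added as 0.2 uM solution) was preincubated with compound for 10 min at ambient temperature in 50 mM HEPES pH 7.5, 50 mM NaCl, 5 uM MgCl2, 0.05% BSA, 1 mM DTT. OMFP (added at 50 uM) then reacted 10 min; fluorescence read at 485/525 nm.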
N370S GC = inhibits or activates N370S mutant glucocerebrosidase. 330,000 compounds, 0.092% hits. P04062. N370S GC spleen homogenate, 4MU-glucoside fluorescence. Potency, µM (top dose mostly 59.4 µM), inactives show at the highest dose activity change, negative = inhibition, hits mostly inhibitors;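 also: 0% = full enzyme activity and -100% = no enzyme basal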
* marks the source's active call; other numbers are inactive results; ? = inconclusive; . = no result shown; [ ] = another dose, or the depositor's remark. Calls follow the shape of the dose curve; as a rule, active = well fitted curve in the direction sought with a large enough effect; inconclusive = small, poorly fitted or top-dose-only effect, or another doubt; inactive = no such curve, though single readings can be large; an effect the other way counts as inactive or inconclusive. Potency is read from the fitted curve at half-maximal effect.

SMILES	Mito fusion yeast	A-T KAP1 phos	Eya2 phos inh	N370S GC
CC(C)(Cc1ccc(O)cc1)NC(=O)CC(=O)N=Nc1c(O)[nH]c2cc(Br)ccc12	-3.9%	3.8%	-7.1%	11.2µM*
COc1ccc(N(C(=O)c2ccccc2C)S(=O)(=O)c2cccs2)cc1	23.8%	-1.6%	1.6%	2.9%
CC1CN(C(=O)c2ccc(-c3ccccc3Cl)o2)CC(C)O1 (stereo unspecified)	3.1%	6.8%	40.5%	-3.2%
Cc1ccc(S(=O)(=O)Cc2csc(N)n2)cc1	-1.0%	0.8%	23.0%	-5.9%
CC1=NN(c2nc(-c3ccc(Cl)cc3)cs2)C(=O)C1	-5.5%	-0.5%	-5.5%	0.0%
CC/C=C/C(=O)N1CC2(CC(c3cccc(NC(=O)c4ccccc4)c3)=NO2)C[C@@H]1C(N)=O (stereo partly specified)	0.4%	-2.1%	15.2%	0.9%
Cc1nnc(SCC(=O)NC(=O)Nc2ccc3c(c2)OCCO3)n1N	-2.8%	0.708µM*	11.7%	8.1%
COc1cc2c(c(OC)c1OC)-c1c(cc(OC)c(OC)c1OC)C[C@H](C)[C@H](C)C2	-14.7%	?	-7.4%	0.3%
COc1ccc(-c2sc3ccc(OC)cc3c2C#Cc2cncn2C)cc1	.	28.2µM*	10.6%	.
O=C(c1cn(-c2ccccc2)nc1-c1ccc(F)cc1)N1CCOCC1	6.6%	21.1%	21.3%	-30.6%
N#CCN1C(=O)C(=O)N(Cc2cccc(Cl)c2)C1=O	18.5%	0.708µM*	13.9%	3.8%
CCCC(=O)Nc1nc(-c2ccc3c(c2)OCCO3)cs1	4.1%	2.1%	-27.7%	-5.9%
NC(=O)CSc1nc2ccc([N+](=O)[O-])cc2[nH]1	14.1µM*	-0.8%	2.0%	-10.5%
O=C(OCC(=O)N(Cc1ccccc1)Cc1ccccc1)c1ccccc1NCCO	?	22.4µM*	-14.8%	?
CCCc1ccc(S(=O)(=O)Nc2ccc(C)c(NS(C)(=O)=O)c2)cc1	5.62µM*	?	-4.1%	-5.0%
O=C(CSc1nc2ccc([N+](=O)[O-])cc2[nH]1)NC1CCCC1	1.4%	3.4%	-3.2%	18.7%
COc1c(N2CCN(C(=S)NC3CC4CCC3C4)C(C)C2)c(F)cc2c(=O)c(C(=O)O)cn(C3CC3)c12 (stereo unspecified)	-4.8%	28.2µM*	-17.7%	-1.1%
C=CCc1c(C)nc(-c2ccccc2)nc1N/N=C(\C)c1ccc(N)cc1	2.5%	0.8%	-23.3%	12.6µM*
COC(=O)Nc1c(-c2ccccc2)nc2ccc(Cl)cn12	1.4%	-1.5%	-5.7%	-5.9%
O=C(NC(=O)c1c(F)cccc1F)Nc1ccccc1SC(F)F	-3.3%	10µM*	1.8%	-0.5%
OC(CN1CCC(Cc2ccc(F)cc2)CC1)c1ccc(Cl)cc1 (stereo unspecified)	2.91µM*	.	-6.1%	-11.0%
CCCn1nc(NC(=O)c2ccco2)c2cc3ccc(C)cc3nc21	4.5%	25.5%	-17.2%	5.5%
Cc1cccc(-n2cnc(C(=O)N3CCN(C)CC3)c2)n1	4.2%	0.1%	2.9%	4.5%
CC12CCC(C(=O)N3CCCc4ccccc43)(CC1=O)C2(C)C (stereo unspecified)	7.1%	-4.5%	8.1%	-4.6%
Cc1cc2nnc(SCC(=O)N3CCCCCC3)n2c(N)n1	3.6%	-0.1%[11.5 µM]	1.8%	-6.5%
SMILES	Mito fusion yeast	A-T KAP1 phos	Eya2 phos inh	N370S GC
Oc1ccccc1N1CCN(c2nc(-c3cccs3)nc3ccccc23)CC1	19.1%	-31.8%	0.5%	4.47µM*
CCOC(=O)c1c(-c2ccc(F)cc2)csc1NC(=O)CCN1CCOCC1	11.2µM*	-4.6%	-14.4%	-21.5%
COCCNC(=O)CN1C(=O)/C(=C/c2ccccc2)Oc2ccc(C(C)(C)C)cc21	20µM*	1.5%	-16.9%	?
CCOC(=O)C1CCN(CC(C)(C)NS(=O)(=O)c2ccc(C)cc2)CC1	3.55µM*	0.9%	-11.7%	-16.1%
CC(=O)NS(=O)(=O)c1ccc(NC(=S)NC(=O)C(C)C)cc1	-2.1%	5.4%	20.2%	2.6%
CC(C)(C)c1cc(C(=S)N2CCN(CCO)CC2)cc(C(C)(C)C)c1O	12.3%	-12.9%	-4.5%	17.8µM*
OCCN1CCN(C(=S)c2ccc(Cl)cc2)CC1	-8.4%	10.3%	1.7%	-2.5%
CNC(=O)c1[nH]nc2c1CCc1ccccc1-2	10µM*	-7.4%	-4.3%	1.5%
COc1ccccc1N/C(=N/S(=O)(=O)c1ccc(Cl)cc1)c1ccccc1	15.3%	-8.0%	-21.7%	23.3%
CCN=C1S/C(=C\c2cc(OCC)c(O)cc2Br)C(=O)N1CC	7.08µM*	3.0%	2.3%	-11.3%
O=S(=O)(NCc1ccccc1)c1ccc(Cl)cc1	1.3%	-2.1%	-8.1%	2.6%
O=C(NCCc1csc(-c2ccccc2)n1)c1c(F)cccc1F	2.7%	4.3%	6.7%	8.7%
COc1c(-c2ccc(O)c(O)c2)oc2cc(O)cc(O)c2c1=O	0.631µM*	-24.3%	6.4%	-9.6%
O=C(NC(=S)N1CCN(Cc2ccc3c(c2)OCO3)CC1)c1cccc(Br)c1	15.6%	-1.8%	-4.0%	-19.7%
COc1ccc(Br)cc1Cn1nnc(C(=O)Nc2ccc3c(c2)OCCO3)c1N	10µM*	10.6%	-2.0%	3.5%
CCC(=O)NCCSc1c[nH]c2ccccc12	-3.5%	5.1%	3.4%	4.8%
CSc1nc2ccccc2nc1N(C)S(=O)(=O)c1ccc(C)cc1	4.9%	1.12µM*	9.6%	?
Cn1ncc(Oc2ccc([N+](=O)[O-])cc2)c(Cl)c1=O	1.1%	39.8µM*	-25.9%	-1.5%
Cc1ccc(-c2csc(N3C(=N)SCC3=O)n2)cc1	5.0%	22.4µM*	?	-8.2%
O=C(O)c1ccc(C=C(c2nc3ccccc3s2)c2nc3ccccc3s2)cc1	29.1%	26.1%	13.6%	4.4%
CCN(Cc1ccccc1)S(=O)(=O)c1ccc(C(=O)N(CCCN(C)C)c2nc3cc4c(cc3s2)OCO4)cc1	-6.2%	14.9%	-13.6%	?
Clc1ccc(-c2nnc(-c3ccc(Br)cc3)c(N3CCSCC3)n2)cc1	3.2%	1.8%	4.8%	6.2%
COc1ccc(CN2C(=O)c3cccnc3C2=O)cc1S(=O)(=O)N1CCOc2ccc(C)cc21	-0.8%	-3.4%	-12.3%	?
COc1ccccc1NC(=O)COc1cc(Br)c(CNCCCN2CCOCC2)cc1OC	7.2%	0.8%	0.2%	-10.5%
C#CCOCCOCCOCCNc1nc(N2CCN(C(=O)[C@H](CCC(=O)O)n3cc(C(N)Cc4ccc(O)cc4)nn3)CC2)nc(N2CCN(C(=O)[C@H](CCCCN)n3cc(C(N)[C@H](C)CC)nn3)CC2)n1 (stereo partly specified)	-65.5%	39.8µM*	-2.0%	11.1%
Cc1cc(S(=O)(=O)Nc2ccc(C(=O)NCC(c3ccco3)N(C)C)cc2)ccc1F (stereo unspecified)	8.0%	-1.1%	-4.8%	-12.1%
